A selection: hits, their analogues and other compounds. The true share with any hit is near 0.37%.
Rac1 wt GTP bind: modulators of human Rac1 wildtype GTP binding | P63000 | GST-Rac1 beads, fluorescent GTP binding, flow cytometry; actives lie on both sides; 0 = cold GTP competed, 100 = untreated | GTP binding activity (% of control), % at 10 µM | actives 0.27% (n = 190,000);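 active means GTP binding activity at least 20 points away from the 100% control level, either lower or higher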
Rab2A wt mod: changes GTP binding to wildtype dog Rab2A, up or down | GST-Rab2 wt beads, Bodipy-GTP binding, flow cytometry | GTP binding activity, % at 10 µM | P61105 | actives 0.19% (n = 190,000);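 active means GTP binding activity at least 20 points away from 100%, either lowered or raised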;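 further: 0% = beads with excess unlabeled GTP and 100% = no-compound control corrected for plate trend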
HRas wt GTP bind: modulators of GTP binding to human HRas wildtype; actives 0.14% (n = 190,000); P01112; GST-Ras wt beads, Bodipy-FL-GTP binding, flow cytometry; actives lie on both sides; AID 759; GTP binding activity, % at 10 µM;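 active means GTP binding activity at least 20% away from the 100% baseline, either lowered as inhibitor or raised as activator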;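 further: 0% = unlabeled GTP competition control and 100% = no-compound control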
Rac1 act GTP bind: human Rac1 activated mutant GTP binding change | AID 764 | P63000 | percent activity (GTP binding), % at 10 µM | actives 0.11% (n = 190,000) | GST-Rac1 activated beads, fluorescent GTP binding, flow cytometry; actives lie on both sides; 100% means binding = to untreated wells;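 active means GTP binding at least 20 percentage points away from the 100% baseline, in either direction, so actives lie on both sides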
Cdc42 wt: human Cdc42 wildtype GTP binding change, either direction | P60953 | GST-Cdc42 beads, Bodipy-GTP binding, flow cytometry; actives lie on both sides | percent activity (GTP binding), % at 10 µM | actives 0.2% (n = 190,000) | AID 761;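 active means percent activity GTP binding at least 20 points away from the 100% baseline, either down as inhibitor or up as activator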;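 further: median bead fluorescence of bound Bodipy-FL-GTP at 100 nM; 0% = excess unlabeled GTP control and 100% = no compound control; below 100% means less GTP binding so inhibitor and above means activator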
Target sequence (P60953 whole entry, looked up): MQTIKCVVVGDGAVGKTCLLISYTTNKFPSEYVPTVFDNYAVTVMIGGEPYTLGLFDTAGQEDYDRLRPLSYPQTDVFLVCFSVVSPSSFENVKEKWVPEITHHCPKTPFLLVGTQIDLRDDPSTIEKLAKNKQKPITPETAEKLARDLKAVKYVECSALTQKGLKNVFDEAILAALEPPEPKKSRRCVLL
Rab7 wt GTP bind: modulators of GTP binding to dog Rab7 wildtype GTPase; GST-Rab7 beads, fluorescent GTP binding, flow cytometry; actives lie on both sides; untreated = 100%, excess cold GTP = 0%; GTP binding activity (percent of control), % at 10 µM; actives 0.055% (n = 190,000); AID 758;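 active means fluorescent GTP binding to Rab7 beads changed by at least 20 points from the 100% baseline, either direction, mostly lower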;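 further: median green fluorescence of bound Bodipy-FL-GTP per Rab7 bead population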
* marks the source's active call; other numbers are inactive results; [ ] = remark or other dose.

SMILES	Rac1 wt GTP bind	Rab2A wt mod	HRas wt GTP bind	Rac1 act GTP bind	Cdc42 wt	Rab7 wt GTP bind
O=c1[nH]c(=S)[nH]c(O)c1N=Nc1cc2c(cc1[N+](=O)[O-])OCO2	83	81	82	79*	79*	85
CC(Oc1ccc(-c2ccccc2)cc1)C(=O)O (stereo unspecified)	157*[activator]	141*[activator]	137*[activator]	130*[activator]	161*[activator]	126*[activator]
CN1C(=O)N(C)C(=O)C2(Cc3c(ccc4ccccc34)N(C)C2)C1=O	86	91	96	79*	86	96
CCC(C)NC(=O)c1c(N)n(CCCOC)c2nc3ccccc3nc12 (stereo unspecified)	99	99	99	98	99	99
CCOCCCn1c(N)c(C(=O)Nc2sc3c(c2C(=O)OC)CCCC3)c2nc3ccccc3nc21	82	72*	72*	87	72*	88
c1cncc(C2CC(c3cccs3)n3ncnc3N2)c1 (stereo unspecified)	103	108	100	102	103	98
CN1C2CCC1CC(=NO)C2	101	97	94	97	98	94
CCOC(=O)c1c(C)n(C(C)C)c2ccc(OC(=O)c3ccc(N4C(=O)CCC4=O)cc3)cc12	103	97	102	99	102	98
CC(=O)OC1N=C(c2ccccc2)c2cc(C)ccc2NC1=O (stereo unspecified)	106	97	100	100	103	101
CN(C)c1ccc(/C=C/C=C2/C(=O)NC(=O)N(c3ccccc3)C2=O)cc1	70*	78*	81	77*	74*	86
Cc1cccc(-n2c(O)c(C=Nc3ccc(Br)cn3)c(=O)[nH]c2=O)c1	102	102	99	100	98	99
O=c1[nH]c(=S)[nH]c(O)c1N=Nc1ccc(S(=O)(=O)N2CCc3ccccc32)cc1	120*[activator]	94	93	98	93	97
